Some test systems named below: SR leukemia; OVCAR-8 ovarian; OVCAR-5 ovarian; OVCAR-4 ovarian; SK-OV-3 ovarian; IGROV1 ovarian; OVCAR-3 ovarian; HS 578T breast; NCI/ADR-RES ovarian; T-47D breast; BT-549 breast; MDA-MB-435 melanoma; SW-620 colon; HCT-116 colon; HCC-2998 colon; KM12 colon.
Common to all, as to experiment: NCI-60 one-dose screen, 48 h (100 = growth as untreated, 0 = no growth, -100 = all killed)
In another test the test system is RPMI-8226 leukemia. Particulars: 10 µM unless noted.
The next test concerns MCF7 breast. Particulars: 10 µM unless noted.

Several values for one entry are separate records, joined by “and”; a condition that tells them apart may be missing. Equal values may be shown once. The panel holds about 83,000 compounds, 20% with a hit somewhere; the sample as a whole holds those more often.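 Cell lines were cultured in 96-well plates, exposed to a single compound concentration, and assessed for percent growth 48 hours later.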 Activity calls are given as the source filed them. The calls were made as follows: active = growth percent below 10; inactive = the rest.

4 compounds from PubChem BioAssay (NCI) can be followed below.

Turning to `Cc1cc(N=Nc2ccc(C)c(N=Nc3cc(C)c(N)cc3N)c2)c(N)cc1N`, the growth in the test with SR leukemia (10 µM unless noted) was 97.9% (inactive) and 35.1% (inactive); in the test on RPMI-8226 leukemia, 43.6% (inactive) and 88.2% (inactive); in the test with OVCAR-8 ovarian (10 µM unless noted), 98.9% (inactive) and 102% (inactive); in the test with OVCAR-5 ovarian (10 µM unless noted) it was 92.5% (inactive) and 86.8% (inactive); in the test on OVCAR-4 ovarian (10 µM unless noted), 86.6% (inactive) and 75.5% (inactive); in the test on SK-OV-3 ovarian (10 µM unless noted), 91% (inactive) and 95.2% (inactive). For the same compound, the growth in the test on IGROV1 ovarian (10 µM unless noted) is 36.8% (inactive) and 53.5% (inactive); in the test on OVCAR-3 ovarian (10 µM unless noted), 89.3% (inactive) and 63.1% (inactive); with HS 578T breast (10 µM unless noted), 89.4% (inactive) and 88.8% (inactive); with NCI/ADR-RES ovarian (10 µM unless noted) it was 92.4% (inactive) and 84% (inactive); in the test with T-47D breast (10 µM unless noted), 77.5% (inactive) and 82.6% (inactive); in the test with BT-549 breast (10 µM unless noted), 94.2% (inactive). Further, the growth with MDA-MB-435 melanoma (10 µM unless noted) is 100% (inactive) and 12% (inactive); with SW-620 colon (10 µM unless noted), 94.8% (inactive) and 48.4% (inactive); with MCF7 breast it was 66.9% (inactive) and 19.4% (inactive); in the test on HCT-116 colon (10 µM unless noted), 84.3% (inactive) and 58.3% (inactive); in the test with HCC-2998 colon (10 µM unless noted), 105% (inactive) and 91% (inactive); in the test with KM12 colon (10 µM unless noted), 90.6% (inactive) and 39.6% (inactive).

Consider `CC(C)(C)c1cc(NC(=O)Cc2ccc(-c3cnc4cc(-c5cnn(CCN6CCOCC6)c5)ccc4n3)cc2)no1`, for which the growth in the test on SR leukemia (10 µM) was 9.16% (active); in the test on SR leukemia (30 µM), 8.04% (active); with RPMI-8226 leukemia it was 22.5% (inactive); with OVCAR-8 ovarian (10 µM), 18.6% (inactive); in the test with OVCAR-8 ovarian (30 µM), 26.1% (inactive); with OVCAR-5 ovarian (10 µM) it was 24.2% (inactive). Further, the growth with OVCAR-5 ovarian (30 µM) is 20.1% (inactive); with OVCAR-4 ovarian (10 µM), 10.1% (inactive); with OVCAR-4 ovarian (30 µM) it was 22.9% (inactive); in the test on SK-OV-3 ovarian (10 µM) it was -14.1% (active); with SK-OV-3 ovarian (30 µM), 9.27% (active); with IGROV1 ovarian (10 µM) it was -7.95% (active). Besides, the growth in the test on IGROV1 ovarian (30 µM) is -9.55% (active); with OVCAR-3 ovarian (10 µM), 28.4% (inactive); in the test with OVCAR-3 ovarian (30 µM), 22% (inactive); in the test with HS 578T breast (10 µM), -5.25% (active); with HS 578T breast (30 µM), 3.43% (active); in the test with NCI/ADR-RES ovarian (10 µM), 12.8% (inactive). Further, the growth in the test with NCI/ADR-RES ovarian (30 µM) is 16.9% (inactive); with T-47D breast (10 µM), 15.6% (inactive); with T-47D breast (30 µM) it was 25.5% (inactive); in the test on BT-549 breast (10 µM) it was 22% (inactive); in the test with BT-549 breast (30 µM), 32.9% (inactive); in the test with MDA-MB-435 melanoma (10 µM) it was 19.1% (inactive). The growth in the test on MDA-MB-435 melanoma (30 µM) was 19.6% (inactive); with SW-620 colon (10 µM), 15.5% (inactive); with SW-620 colon (30 µM) it was 18.8% (inactive); with HCT-116 colon (10 µM) it was 14.9% (inactive); in the test on HCT-116 colon (30 µM), 24.3% (inactive); with HCC-2998 colon (10 µM) it was 40.3% (inactive). The growth in the test on HCC-2998 colon (30 µM) was 39.4% (inactive); in the test with KM12 colon (10 µM) it was 8.46% (active); in the test with KM12 colon (30 µM) it was 9.72% (active).

`COc1cc(Nc2nc3ccccc3nc2NS(=O)(=O)c2ccc(NC(=O)c3ccc(C)c(OC)c3)cc2)cc(OC)c1`: the growth in the test with SR leukemia (10 µM unless noted) was 31.3% (inactive) and 8.54% (active); in the test on RPMI-8226 leukemia, 8.4% (active); in the test on OVCAR-8 ovarian (10 µM unless noted), 46.6% (inactive) and 5.53% (active); with OVCAR-5 ovarian (10 µM unless noted) it was 71.2% (inactive) and 3.89% (active); in the test with OVCAR-4 ovarian (10 µM unless noted), 43.3% (inactive) and -2.71% (active); in the test with SK-OV-3 ovarian (10 µM unless noted), 49% (inactive) and -44% (active). Further, the growth in the test on IGROV1 ovarian (10 µM unless noted) is 6.75% (active) and -30.1% (active); in the test with OVCAR-3 ovarian (10 µM unless noted) it was 51.6% (inactive) and 6.96% (active); in the test with HS 578T breast (10 µM unless noted), 3.34% (active); in the test on NCI/ADR-RES ovarian (10 µM unless noted), 75.5% (inactive) and 2.39% (active); with T-47D breast (10 µM unless noted), 35.9% (inactive) and -31.1% (active); in the test on BT-549 breast (10 µM unless noted), 39.6% (inactive) and -6.94% (active). Besides, the growth with MDA-MB-435 melanoma (10 µM unless noted) was 68.3% (inactive) and 3.11% (active); with SW-620 colon (10 µM unless noted), 52% (inactive) and 28.1% (inactive); with MCF7 breast, 36.6% (inactive) and 5.28% (active); in the test on HCT-116 colon (10 µM unless noted), 69.9% (inactive) and 18.2% (inactive); in the test on HCC-2998 colon (10 µM unless noted), 68.5% (inactive); in the test with KM12 colon (10 µM unless noted), 54% (inactive) and 13.9% (inactive).

In the case of `CCOC(=O)Nc1nc2ccccc2[nH]1`, the growth with SR leukemia (10 µM unless noted) is 98.9% (inactive); in the test on RPMI-8226 leukemia, 97.3% (inactive) and -1.09% (active); in the test with OVCAR-8 ovarian (10 µM unless noted), 97.7% (inactive) and 50.6% (inactive); in the test on OVCAR-5 ovarian (10 µM unless noted) it was 109% (inactive) and 58.4% (inactive); in the test with OVCAR-4 ovarian (10 µM unless noted), 111% (inactive) and 83% (inactive); in the test with SK-OV-3 ovarian (10 µM unless noted), 103% (inactive) and 31.1% (inactive). The growth in the test on IGROV1 ovarian (10 µM unless noted) was 114% (inactive) and 39.3% (inactive); in the test with OVCAR-3 ovarian (10 µM unless noted), 122% (inactive) and 1.16% (active); with HS 578T breast (10 µM unless noted), 11.2% (inactive); in the test on NCI/ADR-RES ovarian (10 µM unless noted) it was 104% (inactive) and 3.49% (active); in the test on T-47D breast (10 µM unless noted), 110% (inactive) and 42.1% (inactive); in the test with BT-549 breast (10 µM unless noted), 105% (inactive) and 11.7% (inactive). Also, the growth in the test with MDA-MB-435 melanoma (10 µM unless noted) was 96.1% (inactive) and -30% (active); in the test on SW-620 colon (10 µM unless noted), 108% (inactive) and 12% (inactive); in the test with MCF7 breast, 113% (inactive) and 17.8% (inactive); with HCT-116 colon (10 µM unless noted), 106% (inactive) and 23% (inactive); in the test on HCC-2998 colon (10 µM unless noted), 108% (inactive) and -9.87% (active); in the test with KM12 colon (10 µM unless noted), 106% (inactive) and 26.2% (inactive).
